# Inconclusive results are not listed. Unmarked numbers belong to inactive results. Active and inactive are the calls of the source. Calls follow the shape of the full dose curve.
# Test: Primary qHTS for Huh7 cytotoxicity: counterscreen for inhibitors of MERS-S pseudotyped particle cell entry (AID 1479147)
# Conditions: cell viability read-out; series mostly up to 57.1 µM; activity change, negative = cytotoxicity: at the top concentration
# % is scaled to controls: 0 for no effect and ±100 for the full control effect.
Compound,outcome,"activity change, negative = cytotoxicity"
CCC(c1ccccc1)c1c(O)c2ccccc2oc1=O (stereo not given),inactive,–
CCCCC(=O)N(Cc1ccc(-c2ccccc2-c2nn[nH]n2)cc1)[C@H](C(=O)O)C(C)C,inactive,–
C=C1c2c(Cl)ccc(O)c2C(O)=C2C(=O)[C@@]3(O)C(O)=C(C(N)=O)C(=O)[C@@H](N(C)C)[C@@H]3[C@@H](O)[C@H]12,–,-1.86%
CC1CCCC(C)N1C(=S)Nc1cccc(C(F)(F)F)c1 (stereo not given),inactive,–
CCCCCCC(=O)O[C@H]1CC[C@H]2[C@@H]3CCc4cc(O)ccc4[C@H]3CC[C@]12C,–,-11.1%
CC(=O)Nc1c(I)c(C(=O)N[C@H]2C(O)O[C@H](CO)[C@@H](O)[C@@H]2O)c(I)c(N(C)C(C)=O)c1I (stereo not given in full),inactive,–
Cn1nnnc1SCC1=C(C(=O)O)N2C(=O)[C@@H](NC(=O)[C@H](OC=O)c3ccccc3)[C@H]2SC1,inactive,–
O=C(Nc1ccc(O)cc1)c1ccccc1O,–,-16%
CN(C)CCC(O)(c1ccccc1)c1ccccc1Cl (stereo not given),inactive,–
CCCOc1cc(N)ccc1C(=O)OCCN(CC)CC,–,-23.8%
NC(=O)c1ccc[n+]([C@@H]2O[C@H](COP(=O)([O-])OP(=O)(O)OC[C@H]3O[C@@H](n4cnc5c(N)ncnc54)[C@H](O)[C@@H]3O)[C@@H](O)[C@H]2O)c1,inactive,–
O=C(c1ccc(F)c(F)c1Nc1ccc(I)cc1F)N1CC(O)([C@@H]2CCCCN2)C1,–,-22.8%
Cc1ncc(COP(=O)(O)O)c(CN)c1O,–,-1.65%
CN1N=C2CCN(C(=O)[C@H](COCc3ccccc3)NC(=O)C(C)(C)N)C[C@]2(Cc2ccccc2)C1=O,–,-12.5%
NC(N)=NCC1COC2(CCCCC2)O1 (stereo not given),inactive,–
C[N+]1(C)CCN(CC(O)(c2ccccc2)C2CCCCC2)CC1 (stereo not given),–,1.73%
CCC(C)C(C(=O)OCC[N+](C)(CC)CC)c1ccccc1 (stereo not given),inactive,–
CC(=O)Oc1c(C)cc(OCC(O)CNC(C)C)c(C)c1C (stereo not given),inactive [at 114 µM],–
CC(=O)N(CC(C)C(=O)O)c1c(I)cc(I)c(N)c1I (stereo not given),inactive,–
C[C@H](Cc1cc2c(c(C(N)=O)c1)N(CCCO)CC2)NCCOc1ccccc1OCC(F)(F)F,–,-23.7%

Compound,outcome,"activity change, negative = cytotoxicity"
FCOC(C(F)(F)F)C(F)(F)F,–,1.48%
N=C(N)c1ccc(/C=C/c2ccc(C(=N)N)cc2O)cc1,inactive,–
C#C[C@]1(OC(C)=O)CC[C@H]2[C@@H]3CCC4=CC(=O)CC[C@@H]4[C@H]3CC[C@@]21C,–,-24.1%
CON=C1C[C@]2(C[C@@H]3C[C@@H](C/C=C(\C)C[C@@H](C)/C=C/C=C4\CO[C@@H]5[C@H](O)C(C)=C[C@@H](C(=O)O3)[C@]45O)O2)O[C@H](/C(C)=C/C(C)C)[C@H]1C,inactive,–
CN[C@@H]1[C@@H](O)[C@@H](O[C@@H]2[C@@H](O)[C@H](OC3O[C@H](CN)[C@@H](O)[C@H](O)[C@H]3O)[C@@H](N)C[C@H]2NC(=O)[C@@H](O)CN)OC[C@]1(C)O (stereo not given in full),–,-20.6% [at 26.4 µM]
CCC(=O)O[C@@H](OP(=O)(CCCCc1ccccc1)CC(=O)N1C[C@H](C2CCCCC2)C[C@H]1C(=O)O)C(C)C (stereo not given in full),inactive [at 11.4 µM],–
CC[C@@H]1CCN[C@H](C(=O)N[C@@H]([C@H]2O[C@H](SC)[C@H](O)[C@@H](O)[C@H]2O)[C@H](C)Cl)C1,–,-6.33%
O=C(O)C(O)[C@H](O)[C@H](O)[C@H](O)[C@H](O)CO (stereo not given in full),inactive,–
Cc1c(C)c2c(c(C)c1OC(=O)CCC(=O)O)CC[C@@](C)(CCC[C@H](C)CCC[C@H](C)CCCC(C)C)O2,inactive,–
COc1nc2ccc(Br)cc2cc1[C@@H](c1ccccc1)[C@@](O)(CCN(C)C)c1cccc2ccccc12,–,2.72%
CC[N+](CC)(CC)CCC(O)(c1ccccc1)C1CCCCC1 (stereo not given),inactive,–
CCCCN(CCCC)C(=S)[S-].CCCCN(CCCC)C(=S)[S-].[Zn+2],inactive,–
C=Cc1c(C)c2cc3nc(c(CC(=O)N[C@@H](CC(=O)O)C(=O)O)c4nc(cc5[nH]c(cc1[nH]2)c(C)c5CC)C(C)=C4C(=O)O)[C@@H](CCC(=O)O)[C@@H]3C,–,3.48%
CCCCCCCCCCCCCCCCCC(=O)NCCCC[C@H](NC(=O)CC[C@@H](NC(=O)[C@H](C)NC(=O)[C@@H](C)O[C@H]1[C@H](O)[C@@H](CO)OC(O)[C@@H]1NC(C)=O)C(N)=O)C(=O)O (stereo not given in full),inactive,–
CC#CCC(C)[C@H](O)/C=C/[C@@H]1[C@H]2C/C(=C/CCCC(=O)O)C[C@H]2C[C@H]1O (stereo not given in full),inactive,–
CC(C)(C)C(=O)OCOC(=O)[C@@H]1N2C(=O)[C@@H](N=CN3CCCCCC3)[C@H]2SC1(C)C,inactive,–
C=CC1(C)CC(=O)C2(O)C(C)(O1)C(OC(C)=O)C(OC(=O)CCN(C)C)C1C(C)(C)CCC(O)C12C (stereo not given),–,-21.9%
CCC(=O)OC1(C(=O)CCl)C(C)CC2C3CC(F)C4=CC(=O)C=CC4(C)C3(F)C(O)CC21C (stereo not given),–,2.48%
[Mn].[O]=[Mn][OH].[O]=[Mn][OH],–,0.99%
N[C@H](Cc1cnc[nH]1)C(=O)O,inactive,–

# — PubChem BioAssay (NCATS)
